Screening data deposited in PubChem BioAssay by National Center for Advancing Translational Sciences (NCATS).
Sampled rows, rich in hits. Any-hit rate of the full collection: about 2.5%.
VACV Venus inh: inhibitors of vaccinia virus (Venus reporter); Vaccinia virus Venus reporter expression, fluorescence; Potency, µM (titrated, usually from 36.5 µM), inactives show top-dose activity change, negative = inhibition, hits mostly inhibitors; 330,000 compounds, 0.46% hits; AID 720580; calls by dose curve; tested in A549 cells; also: nearly all actives have a fitted effect of over 30% in size
VACV mCherry inh: inhibitors of vaccinia virus infection (mCherry reporter signal) | Vaccinia virus mCherry reporter infection, fluorescence | Potency, µM (titrated, usually from 36.5 µM), inactives show at the top dose activity change, negative = inhibition, most hits filed as inhibitors | 310,000 compounds, 0.63% hits | AID 720579; calls by dose curve; tested in A549 cells; also: nearly all actives have a fitted effect of over 35% in size
Lassa entry inh: Lassa virus entry inhibition; Lassa virus pseudotype entry inhibition, cell reporter; Potency, µM (titrated, usually from 37.9 µM), inactives show at the top dose activity change, negative = inhibition, actives largely listed as inhibitors; 300,000 compounds, 1.2% hits; AID 540256; calls by dose curve; tested in HEK293 cells; also: nearly all actives have a fitted effect of over 50% in size
Marburg entry inh: Marburg virus entry inhibition | Marburg virus pseudotyped entry inhibition, cell reporter | Potency, µM (highest dose often 37.8 µM), for inactives: top-dose activity change, negative = inhibition, actives largely listed as inhibitors | 300,000 compounds, 1.8% hits | AID 540276; calls by dose curve; tested in HEK293 cells
Starred values were filed as active, the others as inactive; i = inactive; ? = inconclusive; / = no result shown; [ ] = remark or other dose. % is scaled to controls: 0 for no effect and ±100 for the full control effect; potency is read from the fitted curve at half-maximal effect.

SMILES	VACV Venus inh	VACV mCherry inh	Lassa entry inh	Marburg entry inh
Cc1cc(F)ccc1S(=O)(=O)Nc1ccccc1C(=O)NC1CCN(Cc2ccccc2)CC1	10µM*	?	?	?
COC(=O)N1C(C=Cc2ccc3c(c2)OCO3)=Cc2ccccc2C1CC(C)=O (stereo not given)	/	/	?	-12.3%[14.2 µM]
O=C(CSCc1nc2ccccc2[nH]1)Nc1ccc2ccccc2c1	/	/	-15.9%	13.1%
CC(=O)OC[C@H]1O[C@H](C#Cc2ccccc2)C=C[C@H]1OC(C)=O	/	/	/	21.0%[14.2 µM]
O=C(C1CCCCC1)N1CCN(S(=O)(=O)c2ccc(Br)cc2)CC1	-24.3%	/	17.8µM*	?
Cc1ccc2c(c1)CC1(CN2C)C(=O)OC(C)(C)OC1=O	10µM*	7.08µM*	1.3%	-14.6%
O=C(Nc1nc2ccccc2[nH]1)NC1CCCCC1	-19.8%	-9.6%	11.2µM*	?
C(=NN1CCCCCC1)c1ccc2ccccc2n1	-6.8%	-27.6%	?	2.51µM*
O=c1cc(-c2ccccc2Cl)oc2ccc([N+](=O)[O-])c(O)c12	-22.9%	?	3.9%	18.0%
Oc1ccccc1-c1nc(NCc2ccco2)c2ccccc2n1	/	/	2.4%	-58.9%
Cc1cc(C(=O)N/N=C/c2c(C)nn(-c3ccccc3)c2C)n[nH]1	-14.0%	i	-17.4%[46.1 µM]	4.9%[46.1 µM]
C=C1CCC[C@]2(C)C[C@H]3OC(=O)C(CNC(C)CCCC(C)C)[C@H]3CC12 (stereo not given in full)	7.08µM*	?	?	?
Nc1ccc2nc(-c3ccc(N)c(Cl)c3)[nH]c2c1	-20.4%	-18.7%[1.46 µM]	?	?
O=C1NC(=O)[C@H](c2cn(-c3ccccc3)nc2-c2ccc(F)cc2)N1	/	/	/	1.6%
CCOC(C(=O)OC[C@@H](O)CN(CC)CC)(c1ccccc1)c1ccccc1	/	/	/	-24.8%
Cc1ccccc1N1C(=O)CC1(C#N)c1ccc(OCc2ccccc2)cc1 (stereo not given)	-7.4%	-21.8%	10µM*	?
Cc1c(C(=O)N2CCOc3ccccc3C2)sc2ncnc(NCCCN3CCOCC3)c12	-5.9%	-9.1%	/	/
CCCCCCN1C[C@@H](n2cc(C3CC3)nn2)[C@H](O)C[C@H]1c1ccccc1	/	/	-5.1%[46.1 µM]	/
CC(=O)c1c(C)[nH]c(C(=O)OCCCCN2C(=O)c3ccccc3C2=O)c1C	/	/	?	8.2µM*
CCN(CC)CCn1c2ccccc2c2cnc(N)c(C#N)c21	?	?	?	11.2µM*
COc1ccc(-n2nnnc2SCC(=O)N2CCOCC2)cc1	-5.1%	i	/	/
CCCCN(CCCC)S(=O)(=O)c1ccc(C(=O)Nc2sc3c(c2C(N)=O)CCN(CC)C3)cc1	-12.7%	-14.3%	-3.3%[46.1 µM]	/
CCCCn1c(O)c(C(CC)=Nc2ccc(OCC)cc2)c(=O)[nH]c1=O	/	/	0.326µM*	-3.2%
CCCSc1ccc2nc(NC(=O)OC)[nH]c2c1	?	?	2.06µM*	?
N#Cc1ccc(-c2csc(NNC(=O)c3ccc(Br)cc3)n2)cc1	14.1µM*	/	-20.7%	?
SMILES	VACV Venus inh	VACV mCherry inh	Lassa entry inh	Marburg entry inh
Cc1nn(CC(O)CN2c3ccccc3Sc3ccccc32)c(C)c1Br (stereo not given)	?	?	?	11.2µM*
CO[C@@H]1c2cc(F)ccc2C(=CCCOC(=O)CC=Cc2ccccc2)[C@H]1C	/	/	/	-24.4%[14.2 µM]
CCOC(=O)C1C(=O)C=C(c2ccc(Br)cc2)CC1c1ccco1 (stereo not given)	/	/	14.6µM*	?
COc1cc(C2C(C#N)=C(N)N(Nc3ccccc3)C3=C2C(=O)CC(C)(C)C3)ccc1OCc1cccc(F)c1 (stereo not given)	?	/	?	1.78µM*
CC(=O)Nc1sc2c(c1C(c1ccc(F)cc1)N1CCOCC1)CCCC2 (stereo not given)	?	-14.7%	-25.2%	12.6µM*
O=C(NN=C1C[C@@H](O)[C@H](O)[C@H]2[C@@H]3C(=O)N(c4cccc(Oc5ccccc5)c4)C(=O)[C@@H]3CC[C@H]12)OCc1ccccc1	/	/	?	4.0%[14.2 µM]
CC(C)c1ccc(-n2c(-c3ccccc3)c[n+]3c2CCc2ccccc2-3)cc1	?	?	3.16µM*	?
O=C(NCc1nnc2n1CCN(Cc1cc(F)cc(F)c1)CC2)c1cccc(F)c1	-26.4%	?	/	/
COC(=O)c1cccc(C(=O)NCc2nc(-c3ccccc3NC(C)=O)oc2C)c1	8.2%	-6.6%	/	/
COc1ccc(COC(=O)NN=C2C[C@@H](O)[C@@H](O)[C@@H]3[C@H]4C(=O)N(c5ccc(F)cc5F)C(=O)[C@@H]4CC[C@H]23)cc1	/	/	2.81µM*	?
CCN(CC)CCNC(=O)C(Cl)=C1C(Cl)=C(Cl)C(Cl)=C1Cl	0.794µM*	2µM*	?	?
Cc1ccc(Cl)cc1NC(=O)CN1C(=O)CCc2ccccc21	1.6%	-8.6%	-2.8%[46.1 µM]	/
CCc1ccc(NC(=O)CSc2nc(=O)n(CCN(C)C)c3c2CCCC3)cc1	-13.2%	?	?	12.6µM*
O=c1[nH]cc(F)c(=O)[nH]1	-28.4%	5.62µM*	?	?
COc1cc2[nH]c3c(N4CCN(c5ccccn5)CC4)ncnc3c2cc1OC	?	?	?	10µM*
CC(=O)Nc1ccccc1-c1nc(CNC(=O)c2ccc(-n3cccn3)cc2)c(C)o1	0.9%	-12.8%	/	/
O=C(Oc1c(CN2CCOCC2)cc(Cl)c2cccnc12)c1ccccc1F	10µM*	7.94µM*	?	?
COc1ccc(/C=N/N=C2/NC(=O)C(CC(=O)O)S2)cc1OCc1ccc(Cl)cc1Cl (stereo not given)	-10.2%	-16.5%	-3.5%	1.12µM*
CC[C@@]1([C@@H]2O[C@@H]([C@H]3O[C@@](O)(CO)[C@H](C)C[C@@H]3C)C[C@@H]2C)CC[C@H]([C@]2(C)CC[C@]3(C[C@H](O)[C@@H](C)[C@@H]([C@@H](C)[C@@H](OC)[C@H](C)C(=O)O)O3)O2)O1 (stereo in doubt)	?	i	/	/
O=C(N/N=C/c1cccnc1)c1cc(O)c(O)c(O)c1	-0.1%	-14.4%	?	3.16µM*
CC(=O)NC(c1ccc(N(C)C)cc1)c1cc(Cl)c2cccnc2c1O (stereo not given)	?	3.16µM*	/	/
COC(=O)c1ccc(CN2CCC3(CCC(CNC(=O)c4ccco4)O3)CC2)cc1 (stereo not given)	-18.7%	-1.5%	/	/
CN(C)CCCN1c2ccccc2CCc2ccc(Cl)cc21	-26.0%	-12.6%	?	11.2µM*
COc1ccc(-c2nc3ccc(NC(C)=O)cc3c(=O)n2Cc2ccccc2)cc1COc1ccc(NC(C)=O)cc1	-6.9%	i	/	/
COc1cccc(-c2nc3cc(SC)ccc3cc2CN(C(=O)c2sccc2C)C2CC2)c1	-14.0%	i	/	/
COc1ccc(O)c(C(=O)N2CCC3(CC2)c2ccccc2[C@@H](NC(=O)c2ccccn2)[C@@H]3OC)c1	12.8%	-9.2%	/	/
Cc1c(C(=O)N/N=C/c2ccc(O)c(Br)c2)sc(N)c1C#N	-21.0%	-12.6%	?	?
CC[n+]1c(/C=C/N(C)c2ccccc2)oc2ccc(Cl)cc21	-11.8%	-10.3%	?	?
CC(C)c1ccc2[nH]c(O)c(N=NC(=O)c3cccc(S(=O)(=O)N4CCCCC4)c3)c2c1	-25.0%	?	?	10µM*
OC(c1ccccc1)c1ncc(-c2ccc(Oc3ccccc3)cc2)[nH]1 (stereo not given)	?	15.8µM*	/	/
